# Compounds with a hit are over-represented: about 4.7% of the library has one in this group of screens.
# TRHR agonist: qHTS for Small Molecule Agonists and Allosteric Enhancers of Human TRH Receptor: Primary Screen for Agonists | TRHR cells, calcium flux fluo-8, FDSS agonist mode | activation, % at 2 µM | hit rate 0.18% among 360,000 | Thyrotropin-releasing hormone receptor (Homo sapiens), P34981; further: 0% is about no effect
# Target sequence (P34981 whole entry, looked up): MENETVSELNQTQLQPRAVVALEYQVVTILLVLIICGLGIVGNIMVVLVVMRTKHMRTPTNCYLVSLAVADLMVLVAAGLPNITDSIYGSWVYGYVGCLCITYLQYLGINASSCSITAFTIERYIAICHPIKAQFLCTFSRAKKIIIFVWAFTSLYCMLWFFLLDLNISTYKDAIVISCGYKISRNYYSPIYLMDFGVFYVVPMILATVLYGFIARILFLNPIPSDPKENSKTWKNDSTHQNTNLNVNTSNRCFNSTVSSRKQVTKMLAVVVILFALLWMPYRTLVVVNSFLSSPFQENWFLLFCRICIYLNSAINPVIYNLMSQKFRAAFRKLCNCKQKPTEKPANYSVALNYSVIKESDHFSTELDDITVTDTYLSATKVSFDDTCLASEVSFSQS
#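 Fluo-8-loaded TRHR cells; 10 s baseline, compound added, kinetic Ca2+ fluorescence read 1/s, agonist mode.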
# D1 PAM: Potentiators of Human D1 Dopamine Receptor: qHTS; D(1A) dopamine receptor (Homo sapiens), P21728; HEK293 TREx D1 cells, calcium flux, dopamine EC20 potentiation; potentiation, % at 10 µM; hit rate 0.036% among 360,000; AID 504651, 2011; in the data active means potentiation above about 30%; further: 0% is about no effect
# D1 antag: Antagonist of Human D 1 Dopamine Receptor: qHTS; activity change, negative = inhibition, % at 10 µM; hit rate 3.2% among 360,000; HEK293 TREx D1 cells, calcium flux, dopamine EC80; active compounds read low; AID 504652, 2011; D(1A) dopamine receptor (Homo sapiens), P21728; in the data active means activity change below about -30%; further: on the % scale 0 is the no-effect control and ±100 the full control effect
#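 Antagonism measured as reduced calcium response to an EC80 dopamine addition following 180 s compound pre-read; cells were inducible HEK293 Trex D1 plated overnight at 30 C, read kinetically at 1 cycle/sec.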
# D1 agonist: Allosteric Agonists of the Human D1 Dopamine Receptor: qHTS | HEK293 T-REx D1 cells, calcium flux, agonist mode | hit rate 1% among 360,000 | activation, % at 2 µM; further: 0% is about no effect
#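 Agonism was scored from calcium flux recorded over 180 s (1 read/s) after pintool compound addition, following a 10-cycle baseline. Cells were inducible force-coupled HEK293 TREx D1, plated overnight at 30 C and loaded with no-wash calcium dye.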
# TRHR enhancer: qHTS for Small Molecule Agonists and Allosteric Enhancers of Human TRH Receptor: Primary Screen for Enhancers | hit rate 0.66% among 360,000 | TRHR cells, fluo-8 calcium fluorescence, EC20 TRH enhancement | enhancement, % at 2 µM | Thyrotropin-releasing hormone receptor (Homo sapiens), P34981; in the data active means enhancement above about 30%; further: 0% is about no effect
#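 Enhancer read-out: after compound pinning and an initial kinetic agonist-mode read, an EC20 of TRH (10 nM final) was injected and fluo-8 calcium signal (Ex 480/Em 530) followed at 1 s/cycle for 100 cycles in TRHR-expressing cells.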
# An asterisk follows results filed as active; nt = no result given; ! = repeats disagree. Unless noted, no stated cut-off is given here; in the data, active means activation above about 30%; inactive means the rest.
SMILES,TRHR agonist,D1 PAM,D1 antag,D1 agonist,TRHR enhancer
O=C(O)C1CC(c2ccccc2)=NO1 (stereo not given),-1,-3,5,2,33*
Cc1ccc(CNC(=O)C(=O)NCC(c2ccco2)S(=O)(=O)c2ccc(C)cc2)cc1 (stereo not given),0,0,nt,6,1
COc1ccc(NCC(=O)N2CCCC2)cc1Cl,0,0,-30*,2,3
COc1ccc(C(=O)NC2CC3CCCC(C2)N3Cc2ccccc2)c(OC)c1 (stereo not given),0,-5,-13,2,-6
Cn1cc(/C=N/n2cnc3scc(-c4ccccc4)c3c2=O)c2ccccc21,1,-6,-44*,3,0
CC(=O)N1c2ccccc2C(=O)C1N1CCN(c2ccc(F)cc2)CC1 (stereo not given),0,-6,-46*,2,0
COc1ccc(NS(=O)(=O)c2ccc(OC)c(NC(=O)CCC3CCCCC3)c2)cc1,0,-4,-35*,5,13
CN(C)CC/C=C1/c2ccccc2Sc2c(O)cc(Cl)cc21,0,-4,-94*,44*,6
COc1ccc(C2=CC(c3ccc(F)cc3)n3ncc(C(=O)Nc4ccc(C)cc4)c3N2)cc1 (stereo not given),-1,-3,-2,8,-5
C[C@@H](C(=O)Nc1ccc2ccccc2c1)[C@@H]1C[C@@]1(C)[C@@H](NC(=O)c1cnccn1)c1ccccc1,0,-1,-30*,6,4
CCOc1ccc(N(CC)S(=O)(=O)N2CCCC(C(=O)NCCc3ccccc3OC)C2)cc1 (stereo not given),-1,-4,2,6,-21
Cc1cc(NC(=O)C(C)C)ncc1NC(=O)Cc1ccccc1,1,-1,0,14,10
CCOC(=O)c1ccccc1OC(=O)CS(=O)c1ccccc1[N+](=O)[O-] (stereo not given),-1,-1,-32*,0,-1
CC(=O)N1CCc2cc(S(=O)(=O)NC(Cc3ccccc3)C(=O)Nc3cccc(C)c3)ccc21 (stereo not given),-1,-2,-38*,2,6
Cc1ccc(N(Cc2cccs2)C(=O)C(C)Oc2ccc(Cl)c(C)c2)cc1 (stereo not given),2,-2,3,12,1
COc1ccc(C(=O)NC(=S)Nc2ccc(CN3CCCCC3)cc2)cc1Cl,1,-5,8,9,2
COc1ccc(OC)c(/C=N/N=C(\N)c2nonc2N)c1,0,-3,-30*,1,-5
Cc1cccc(NS(=O)(=O)c2ccc3c(c2)CC(C)N3C(=O)C2CCC2)c1C (stereo not given),2,-3,-34*,13,-2
Cc1ccc(C(=O)NC2CC3CCC(C2)N3Cc2ccco2)cc1 (stereo not given),0,-28,-70*,0,4
COc1ccc(NC(=O)c2ccc(-n3cccn3)c([N+](=O)[O-])c2)cc1,-1,-5,-4,6,-2
CC(C)N(C(=O)Cn1cc(SCC(=O)Nc2ccccc2F)c2ccccc21)C(C)C,0,-6,-28,5,-11
Cc1cccc(C(=O)Nc2ccc3nc(SCC(=O)N4CCCC4)sc3c2)c1,0,1,-1,-2,8
CCN(CC)C(=O)CC(c1ccc2c(c1)OCO2)c1c(OC)cc(OC)c2ccc(=O)oc12 (stereo not given),0,-6,-38*,0,-1
O=C(O)CCCN1C(=O)/C(=C\c2ccc(-c3nc4ccccc4s3)o2)SC1=S,7,6,80,35*,-5
CN(c1ccc(C(=O)Nc2ccccc2Sc2ccccc2)cc1)S(C)(=O)=O,2,-3,-40*,17,1
SMILES,TRHR agonist,D1 PAM,D1 antag,D1 agonist,TRHR enhancer
O=C(NCCN1CCOCC1)c1ccc2c(c1)N(Cc1cccc(F)c1)C(=O)c1ccccc1S2,1,10,20,5,-2
O=C(CSc1ccc2nnc(-c3ccccn3)n2n1)Nc1ccccc1,0,3,2,5,-4
CC1CCCCC1NC(=O)/C(C#N)=C/c1ccc(F)c(F)c1 (stereo not given),1,-4,-45*,0,6
COc1ccc(C(CNC(=O)c2ccco2)N2CCOCC2)cc1 (stereo not given),0,-5,-2,5,-8
Cc1ccc(C2(C)NC(=O)N(CC(=O)c3ccc4c(c3)OCCO4)C2=O)cc1 (stereo not given),1,-4,-43*,9,-2
O=S1(=O)[C@H]2C[C@@H]3CC[C@]2(CN1Cc1cccc(F)c1)O3,0,-9,-47*,1,-4
CS(=O)(=O)N1CCC(C(=O)Nc2ccc(Cl)c(Cl)c2)CC1,4,-5,-59*,20,-12
CCOc1ccc(NC(=O)C2CC(=O)NC(=Nc3ccc(Cl)c(Cl)c3)S2)cc1 (stereo not given),-1,-1,1,0,-2
Cc1cccc(NC(=O)C2CCCN(S(=O)(=O)c3cccc4nonc34)C2)c1C (stereo not given),-1,-3,-4,3,-1
CN1C(=O)CC(N2CCC(C(N)=O)CC2)C1=O (stereo not given),0,-1,-4,2,2
CN(Cc1ccccc1F)C(=O)CN1CCN(S(=O)(=O)c2ccc3c(c2)OCCCO3)CC1,-1,-6,-31*,8,-2
CCn1c(COc2ccccc2C)nnc1SCc1nc2ccccc2c(=O)[nH]1,0,-3,-30*,2,0
COc1cccc(C(=O)n2nc(-c3ccco3)nc2NCc2cccs2)c1,0,2,6,3,8
NS(=O)(=O)c1ccc(NC(=O)CSc2n[nH]c(=O)n2Cc2ccccc2)cc1,1,0,6,5,-2
CCOc1ccc(-n2c(=O)c3sccc3n(CC(=O)NC3CCCCC3)c2=O)cc1,-1,-2,5,1,39*
Cc1c(C)n(C)c2ccc(C(=O)NCCCN3CCN(c4ccccc4F)CC3)cc12,0,-10,-10,0,4
CN(C)CCCN(C(=O)CCc1ccccc1)c1nc2ccc(F)cc2s1,4,-7,-6,32*,0
COc1ccc2cc(C(C)C(=O)OC(C)C)ccc2c1 (stereo not given),0,0,-37*,1,-3
CC(=O)c1ccccc1OCCOCCOCCOc1ccccc1C(C)=O,0,1,31,1,-6
CC(=O)c1cccc(NC(=O)COC(=O)c2ccccc2C)c1,-1,-4,-17,15,31*
COc1cccc(CNc2ccc(F)c([N+](=O)[O-])c2)c1O,1,-8,-31*,8,-4
O=S(=O)(Nc1ccc(N2CCCCC2)cc1)c1ccc(F)c(F)c1,-1,-3,-8,58*,1
O=C(Nc1ccc(Cl)cc1Cl)C1CCC(=O)N1Cc1ccccc1Cl (stereo not given),0,-1,9,37*,1

# Screening results: PubChem BioAssay, National Center for Advancing Translational Sciences (NCATS)
